An excerpt weighted towards active compounds, which were near 19% of everything screened.
SARS PLpro yeast = inhibitors of SARS-CoV papain-like protease in yeast; S. cerevisiae expressing SARS-CoV PLpro, growth rescue; 330,000 compounds, 0.19% hits; Potency, µM (doses to about 32.9 µM), for the others: top-dose activity, positive = growth rescue, most hits filed as activators; calls by dose curve; also: potency is read from the fitted curve at half-maximal effect; 0% is about no effect; nearly all actives have a fitted effect of over 55% in size
Pf growth 96h = inhibits malaria parasite growth, 96 h; P. falciparum luciferase reporter growth, 96 h; Potency, µM (series often up to 28.7 µM), inactives show top-dose activity change, negative = inhibition, actives largely listed as inhibitors; 320,000 compounds, 6.9% hits; also: potency is read from the fitted curve at half-maximal effect; % is scaled to controls: 0 for no effect and ±100 for the full control effect
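Plates of compound plus infected erythrocytes (2% hematocrit, 0.05% parasitemia final) incubate 96 hours, 37 C, 5% CO2. Detection reagent added; reduced luminescence from the parasites' luciferase reporter flags inhibition.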
Shiga toxin inh = inhibitors of Shiga toxin in Vero cells | Vero cells, Shiga toxin protein synthesis inhibition reporter | inhibition, % at 38.7 µM | 290,000 compounds, 9.2% hits | AID 2315; in the data active = inhibition mostly above about 28%, no sharp cut-off; inactive = mostly below about 43%; also: 0% is about no effect
AMA1-RON2 inh = AMA1-RON2 (P. falciparum) interaction inhibition; AlphaScreen AMA1-biotinylated RON2 peptide binding; Potency, µM (series often up to 58.2 µM), for inactives: at the highest dose activity change, negative = inhibition, usual class: inhibitors; 360,000 compounds, 0.2% hits; AID 720542;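 also: potency is read from the fitted curve at half-maximal effect; 0% = vehicle wells and -100% = peptide control; nearly all actives have a fitted effect of over 45% in size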
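AMA1 (3D7) with his tag at 25 nM final met compounds first, then biotinylated RON2 peptide at 25 nM; detection used donor plus acceptor beads, 10 µg/mL apiece, read by AlphaScreen after 30 min at room temperature.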
Pf growth 48h = inhibits P. falciparum growth in the first generation, 48 h. P. falciparum luciferase growth in erythrocytes, 48 h. 310,000 compounds, 5.9% hits. AID 504832. Potency, µM (highest dose often 28.7 µM), for inactives: at the highest dose activity change, negative = inhibition, usual class: inhibitors; also: potency is read from the fitted curve at half-maximal effect; % is scaled to controls: 0 for no effect and ±100 for the full control effect
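Read-out is firefly luciferase luminescence from an integrated reporter in P. falciparum, so falling signal marks reduced parasite growth. Infected erythrocytes were at 2% hematocrit and 0.1% parasitemia (final) in Albumax-supplemented RPMI 1640.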
CHX counter = counter-screen hit for Shiga toxin inhibitors, cycloheximide; cell reporter, cycloheximide protein synthesis inhibition counterscreen; max response, %; 300,000 compounds, 12% hits; AID 2314; in the data active = max response mostly above about 13%, no sharp cut-off; inactive = mostly below about 14%; also: read at 38.3 µM for the half of the compounds with a filed dose; 0% is about no effect
The depositor's hits bear a star; i = inactive; ? = inconclusive; · = no result shown; + = active, no number; [ ] = another dose, or the depositor's remark. Unless noted, calls follow the shape of the dose curve; as a rule, active = well fitted curve in the direction sought with a large enough effect; inconclusive = small, poorly fitted or top-dose-only effect, or another doubt; inactive = no such curve, though single readings can be large; an effect the other way counts as inactive or inconclusive.

SMILES	SARS PLpro yeast	Pf growth 96h	Shiga toxin inh	AMA1-RON2 inh	Pf growth 48h	CHX counter
CCOC(=O)c1ccc(-n2ccnc2)c(NC(=O)c2ccc(C(C)(C)C)cc2)c1	2%	15µM*	-13	-18%	13µM*	-4
CC1(C)Cc2c(ccc3ccccc23)C(c2cc3ccccc3oc2=O)=N1	0%	10µM*	-8	-13%	?	-4
COc1cccc(C2=CC(=O)C[C@H](c3ccc(Cl)cc3)C2)c1	-14%	?	·	1%	2.9µM*	·
CCOC(=O)c1sc(NC(=O)c2cncc(Br)c2)nc1C	0%	-17%	56*	·	382%	15
CNC(=O)/C(C#N)=C/c1ccc(-c2ccc(OC)cc2[N+](=O)[O-])o1	1%	?	27*	-26%	?	56*
CCc1nc2sc3c(c2c(=O)n1N)CC(C)(C)OC3	1%	11%	14	0%	5%	1
COC(=O)c1ccc(C(=O)NC(=S)Nc2nc3c(s2)CCCC3)cc1	-2%	i	63	29%	88%	20*
COc1ccc(Cc2n[nH]c(=S)o2)cc1	12%	?	-4	-14%	-8%	-3
CC(C)(C)C(C(=O)n1cccc1C#N)c1ccccc1 (stereo unspecified)	-4%	25%	·	8%	21%	·
COC(=O)CN(c1cc([N+](=O)[O-])ccc1OC)S(C)(=O)=O	-2%	15µM*	-4	-7%	-8%	6
CCN(CC)CC#CCOC(=O)[C@@](O)(c1ccccc1)C1CCCCC1	·	12µM*	·	·	?	·
COc1ccccc1CNS(=O)(=O)N(C)C	1%	3%	-6	-5%	17%	1
COc1ccc(NC(=O)CN2CCCC(C)C2)c([N+](=O)[O-])c1 (stereo unspecified)	2%	103%	32*	?	-13%	17*
CC(C)(C)OC(=O)C[C@@H]1C/C=C\C[C@@H](CC(=O)N[C@@H](CO)Cc2ccccc2)C(=O)NCCOC1=O	0%	·	·	9%	·	·
COc1ccc(O[C@H]2C=C[C@@H](c3ccccc3)O[C@@H]2CO/N=C(\C)CCC(=O)OC[C@H]2O[C@H](c3ccccc3)C=C[C@@H]2Oc2ccc(OC)cc2)cc1	-2%	2.3µM*	4	·	2.6µM*	-1
CC(C)(C)C(=O)OCc1cn(-c2ccc(Cl)cc2)nn1	-1%	146%	40	-6%	121%	24*
COc1ccc(CN2CC(C(=O)NCCC(C)C)CC2=O)cc1 (stereo unspecified)	0%	-19%	20	-2%	4%	-3
Cc1ccc(OCCN2CCN(C(=O)CCC(=O)Nc3nnc(C)s3)CC2)cc1	4%	?	10	5%	-5%	-1
Cc1cc(C(=O)Nc2nncs2)oc1C	-1%	2.6µM*	·	6%	42%	1
CCc1nc2ccc(C(=O)Nc3cccc(OCC(=O)N(C)C)c3)cn2c1N(CCC(C)C)CCN(C)C	·	·	·	-2%	·	·
CC(C)CSC1=NSC2=NC(=O)/C(=C\c3ccccc3)C(=N)N12	1%	?	77*	58%	337%	38*
Cc1ccccc1-n1c(C)nc2ccccc21	5%	42%	-4	0%	-5%	10
NC(=O)Cc1nc(-c2ccc([N+](=O)[O-])cc2)cs1	-5%	39%	1	0%	38%	7
O=C(c1ccc(Cl)cc1)N1N=CCC1(O)c1ccc(Cl)cc1 (stereo unspecified)	-9%	0%	38	101%	13%	22*
Cc1ccc(O)c(-c2cc(C(=O)NCc3ccc4c(c3)OCO4)[nH]n2)c1	-5%	0%	6	74%	-2%	0
SMILES	SARS PLpro yeast	Pf growth 96h	Shiga toxin inh	AMA1-RON2 inh	Pf growth 48h	CHX counter
Cn1nccc1C(=O)Nc1sc2c(c1C(N)=O)CCCC2	-1%	2%	58*	11%	31%	31*
Cc1ccc(C)c(Cn2c3ccccc3c3cnn(CC(=O)NCCN4CCOCC4)c(=O)c32)c1	-3%	9.3µM*	3	0%	?	-5
Oc1ccc2ccccc2c1N=Nc1ccc(F)cc1	-1%	?	-4	1.4µM*	-3%	-1
O=[N+]([O-])c1ccccc1-c1cc(-c2cc(Cl)ccc2O)n[nH]1	-68%	0%	50	60%	?	22*
CCOC(=O)C(=CNc1ccc(C(O)(C(=O)OCC)C(F)(F)F)cc1C)C(=O)OCC (stereo unspecified)	-2%	?	2	7%	?	-3
CCn1c2ccccc2c2cc(NC(=O)C(C)Oc3ccccc3)ccc21 (stereo unspecified)	-6%	?	-15	-14%	?	-1
CC(=O)NNc1ncnc2ccccc12	?	25%	3	64%	23%	8
CC(=O)n1cc(N(C(=O)CCl)c2ccc([N+](=O)[O-])cc2)c2ccccc21	-2%	?	-6	-2%	3.7µM*	-2
Cc1ccc(C(=O)N/C(=C/c2ccccc2)C(=O)NC(Cc2ccccc2)C(=O)O)cc1 (stereo unspecified)	-1%	25%	-7	-15%	4%	6
O=C(CSc1ccccn1)N1CCNC1=O	-1%	·	·	14%	·	·
Cc1cc(C)c(C)c(S(=O)(=O)N2CCC(C(=O)NNC(=O)c3ccccc3O)CC2)c1C	0%	3%	·	86%	8%	·
CCn1c(=O)c(C(=O)Nc2ccc(C)cc2)c(O)c2ccccc21	-1%	-1%	43	42%	0%	9
O=c1[nH]c(C2CCN(S(=O)(=O)c3ccccc3C(F)(F)F)CC2)nc2c1nnn2Cc1cccc(F)c1	3%	?	-5	-16%	2.6µM*	-4
CCCOc1ccc(/C=N/NC(=O)CSc2ccccn2)cc1OC	-1%	81%	85*	-8%	38%	36*
CC1CCN(C(=O)COc2cccc3c2CCN(Cc2ccccc2)C3=O)CC1	-4%	-34%	-3	0%	-19%	12
Cc1ccc(NC2=C(N3CCCCC3)C(=O)c3ccccc3C2=O)cc1	3%	0.074µM*	107*	2%	0.17µM*	50*
COc1cccc(Cn2nnc3c(=O)[nH]c(C4CCCN(C(=O)c5ccccc5Cl)C4)nc32)c1 (stereo unspecified)	-6%	75%	-12	15%	?	-3
COc1cc(CN2CCNC(=O)C2CC(=O)O)cc(OC)c1 (stereo unspecified)	0%	-11%	-1	-10%	19%	-3
Cn1ccc(C(=O)Nc2sc3c(c2C(N)=O)CCCCC3)n1	?	226%	99*	27%	207%	57*
CC[N+](C)(CC)CCC(c1ccccc1)C1CCCCC1 (stereo unspecified)	-2%	?	-5	9%	6.6µM*	-1
COc1cc2c(cc1OC)CN(c1ccc(-c3ccccc3OC)nn1)CC2	-3%	6%[5.75 µM]	4	-20%	5.2µM*	-3
N#CC1=C(C=Nc2ccccc2O)CCC1	-3%	-9%[5.75 µM]	-5	1%	8%	-3
COc1ccc(S(=O)(=O)Cc2ccc(C(=O)NC3CCCCCC3)o2)cc1	-2%	7.4µM*	-3	6%	8%	-2
